Bioassay records deposited in PubChem by several laboratories.
This is a sample that favours compounds with a hit; in the whole collection about 4.6% have one here.
HSF1 inh = HSF1 inhibition; NIH3T3-HGL HSE-luciferase, MG132-induced, luminescence 8 h; active compounds read low; activity change, negative = inhibition, % at 7.5 µM (by protocol); 300,000 compounds, 0.77% hits;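 active = more than half of replicate wells show activity change below -50%, luminescence cut by over half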;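 note: luciferase reports HSF-1 transcriptional activity via heat shock element; 0% = median of DMSO wells and -100% = zero luminescence signal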
AHR activator = human AHR activation; P35869; AHR-responsive luciferase reporter cells, luminescence; activation, % at 5 µM; 320,000 compounds, 2.5% hits; AID 2796; in the data active = activation above about 47%;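 note: 0% = vehicle wells and 100% = reference agonist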
HSF-1 act = increases HSF-1 driven luciferase reporter signal; NIH3T3-HGL HSF-1 luciferase reporter, MG132, 8 h; 100% = twice DMSO control signal; activation, % at 9 µM; 300,000 compounds, 1.7% hits;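 active = mean replicate activation of at least 50% with a set share of replicates each reaching 50%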;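 note: 0% = median of the neutral control wells and 100% = twice that signal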
GAA850 FXN act = increases GAA850 frataxin promoter reporter activity. HEK293 lucGAA850 FXN promoter luciferase reporter, 24 h; percent of 10 µM SAHA response. activation, % at 6 µM. 360,000 compounds, 0.56% hits. AID 540364;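 active = activation above the average of all compounds screened plus 3 SD, cutoff fixed separately per campaign, cut at about 7.5% in these data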;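 note: 0% = DMSO wells and 100% = 10 µM SAHA wells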
AHR act confirm = human AHR activation, confirmation; shares compounds with AHR activator; human cells, AHR-responsive luciferase reporter, luminescence; activation, % at 9 µM; 2,300 compounds, 87% hits; in the data active = activation above about 49%;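 note: HepG2 hepatoma cells carrying a DRE-driven firefly luciferase reporter; 0% = vehicle wells and 100% = reference agonist wells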
PXR counter = activates human PXR in AHR activator counter-screen; shares compounds with AHR activator; cell-based PXR reporter, luciferase luminescence; activation, % at 11.6 µM; 2,300 compounds, 88% hits; AID 434939; in the data active = activation above about 11%;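 note: human hepatoma DPX-2 cells expressing full-length human PXR; 0% = DMSO and 100% = reference agonist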
Target sequence (O75469 whole entry, looked up): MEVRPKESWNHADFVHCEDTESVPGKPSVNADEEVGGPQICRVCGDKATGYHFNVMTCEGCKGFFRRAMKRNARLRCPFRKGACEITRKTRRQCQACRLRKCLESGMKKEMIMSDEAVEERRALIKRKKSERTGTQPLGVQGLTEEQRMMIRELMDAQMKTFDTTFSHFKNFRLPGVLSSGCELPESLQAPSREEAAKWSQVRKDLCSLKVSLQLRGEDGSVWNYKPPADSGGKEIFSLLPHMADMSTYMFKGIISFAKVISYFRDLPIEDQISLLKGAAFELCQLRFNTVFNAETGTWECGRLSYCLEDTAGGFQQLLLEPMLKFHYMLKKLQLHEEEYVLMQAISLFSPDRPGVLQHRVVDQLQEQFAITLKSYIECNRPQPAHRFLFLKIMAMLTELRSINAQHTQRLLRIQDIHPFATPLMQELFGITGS
* marks the source's active call; other numbers are inactive results; . = no result given.

SMILES | HSF1 inh | AHR activator | HSF-1 act | GAA850 FXN act | AHR act confirm | PXR counter
O=C(Nc1ccccc1N1CCN(C(=O)c2ccc(Cl)cc2)CC1)c1cccc([N+](=O)[O-])c1 | 33 | 127* | 71* | -1 | 102* | 87*
Cc1ccc(-n2c(C)cc(C(=O)NS(=O)(=O)c3ccc(C)cc3)c2C)cc1 | -3 | 9 | 2 | 1 | . | .
O=C1CN=C(Nc2ccc(Cl)cc2)N1c1ccccc1 | -6 | 4 | -5 | 1 | . | .
CSc1nc(C)cc(SCC(=O)Nc2ccccc2)n1 | 1 | -6 | 5 | 1 | . | .
O=c1[nH]c2ccccc2nc1-c1ccccc1 | 0 | 101* | 3 | 5 | 84* | 11*
CC(C)NCC(O)COCCOc1ccc(Br)cc1 (stereo unspecified) | -1 | 1 | -4 | 1 | . | .
N#CC1=C(N)Oc2n[nH]c(-c3ccc(F)cc3)c2C1c1ccncc1 (stereo unspecified) | 32 | 106* | 67* | 3 | 103* | 18*
O=[N+]([O-])c1ccc(C=Nc2ccc(Cl)c([N+](=O)[O-])c2)s1 | . | . | . | 4 | . | .
COc1ccc(C(=O)c2oc3ccccc3c2N)cc1 | 7 | 82* | 14 | 6 | 133* | 12*
Cn1nnc(NC(=O)C(c2ccccc2)c2ccccc2)n1 | 5 | -1 | 34 | -2 | . | .
Cc1nc(NC2=NCN(CCCN3CCOCC3)CN2)nc2c(C)cccc12 | . | 125* | . | 1 | 74* | .
Nc1ccccc1C#Cc1ccccc1 | 5 | 21 | 11 | 3 | . | .
Cc1cc(NC(=O)CSc2nnc(-c3ccccc3)c(-c3ccccc3)n2)no1 | 0 | 5 | 24 | -4 | . | .
Cc1cccc(Nc2ncnc3ccc(Br)cc23)c1 | -9 | 101* | -18 | -3 | 72* | 30*
Cc1nnsc1C(=O)Nc1ccc(Cl)cc1 | 6 | 106* | 2 | 1 | 64* | 26*
Cc1nn(-c2ccccc2)c(Cl)c1/C=N/N1CCN(c2ccccn2)CC1 | 5 | 161* | 7 | 1 | 4 | 27*
Cc1cc(-c2onc(C)c2C(=O)Nc2ccc(C(F)(F)F)cc2)no1 | 0 | 84* | -4 | 2 | 95* | 39*
CC1(C)CC(=O)C2=C(C1)N1C(=C(C#N)C2c2ccc(Cl)cc2)N=C(N)c2ccccc21 (stereo unspecified) | 54 | 97* | 76* | -7 | 8 | 159*
O=C(NCc1ccc2c(c1)OCO2)C1Cc2ccccc2CN1C(=O)c1ccco1 (stereo unspecified) | -4 | -1 | -4 | 1 | . | .
COC(=O)c1sccc1-c1ccc(C(=O)Nc2cccc(Cl)c2)o1 | 8 | 104* | 30 | 8.3* | 74* | 25*
CCN(C[C@H]1N[C@@](C)(C(=O)OC)[C@H]2C(=O)N(Cc3ccccc3)C(=O)[C@@H]12)C(=O)Nc1ccccc1 | . | 3 | . | 7 | . | .
CC(=O)/C(=N/Nc1ccc(Br)cc1)Sc1cccc2cccnc12 | 30 | 125* | 67* | 3 | 116* | 180*
COc1cc(C(=O)OCC(=O)c2c[nH]c3ccccc23)ccc1OCC(=O)N1CCOCC1 | 3 | 23 | 10 | -1 | . | .
CCCn1c(O)c(N=NC(=O)c2ccco2)c2ccccc21 | -55* | 87* | -65 | 1 | 88* | 50*
Cc1nnc(NC(=O)c2ccc(-c3ccc(Cl)cc3)o2)s1 | 7 | 4 | 18 | -1 | . | .
SMILES | HSF1 inh | AHR activator | HSF-1 act | GAA850 FXN act | AHR act confirm | PXR counter
Cc1ccc(-c2cc(-c3ccc(F)cc3)n[nH]2)c(O)c1 | 26 | . | 30 | 8 | . | .
Fc1cccc2sc(Nc3nnc(-c4ccco4)o3)nc12 | -1 | 151* | 29 | 2 | 121* | 40*
C#CCOCCOCCOCCNc1nc(N2CCN(C(=O)CCCCCCCCCCNC(=O)[C@H]([C@@H](C)CC)n3cc(CCCCCN)nn3)CC2)nc(N2CCN(C(=O)CCCCCCCCCCNC(=O)[C@H](CCCCN)n3cc(CCCC(=O)O)nn3)CC2)n1 | . | -1 | . | -1 | . | .
O=C(CSc1nc(=O)n(CCCN2CCOCC2)c2c1CCCC2)Nc1ccccc1Cl | -2 | 0 | 4 | 1 | . | .
Brc1ccc(CNCC2CCCO2)cc1 (stereo unspecified) | -3 | 0 | -8 | 0 | . | .
Cn1cc(C(=O)N/N=C/C(Br)=C/c2ccccc2)ccc1=O | 62 | 116* | 90* | 6 | 143* | 11*
Cn1c(C(O)c2ccc(Cl)cc2)nc(Cl)c1Cl (stereo unspecified) | 4 | 88* | 13 | -1 | 114* | 71*
O=C(CCN1C(=O)/C(=C/c2ccc(F)cc2)SC1=S)NC1C=CS(=O)(=O)C1 (stereo unspecified) | 0 | 0 | 6 | 1 | . | .
Cc1ccc2oc(C(F)(F)C(F)F)cc(=O)c2c1 | -14 | 0 | -28 | 1 | . | .
CCOc1ccc(NC(=S)N(CCc2c(C)[nH]c3ccc(C)cc23)Cc2ccco2)cc1 | 3 | 86* | -1 | -4 | 67* | 91*
CC(C)c1ccccc1NC(=O)COc1ccc2c(=O)c(Oc3ccc4ccccc4c3)coc2c1 | 4 | 4 | 15 | . | . | .
N#Cc1sc(NCc2ccccc2)nc1Cl | 11 | -2 | 16 | 1 | . | .
CCc1ccc(-c2nc(CN3CCC(C(=O)NCc4ccc(F)cc4)CC3)c(C)o2)cc1 | 0 | 2 | 4 | -3 | . | .
O=C1NC2(CCCCC2)C(=O)N1CC(=O)N(Cc1ccccc1)c1ccccc1 | -2 | -2 | 12 | 3 | . | .
Cc1onc(-c2ccccc2)c1C(=O)Nc1sc2c(c1C#N)CCC2 | -2 | -3 | -11 | -7 | . | .
O=C(CSc1nc(-c2ccccc2Cl)ns1)Nc1ccc2c(c1)OCO2 | 4 | 87* | 6 | 3 | 72* | 17*
O=C1/C(=C\c2ccc(O)cc2)SC(=S)N1/N=C/c1ccc(O)cc1 | -2 | -1 | 7 | 1 | . | .
COc1ccc(CCN2C(=O)CCC2(C)C(=O)NC2CCCC2)cc1OC (stereo unspecified) | -8 | 1 | 2 | 1 | . | .
O=C(N=C1c2ccccc2CN1c1ccc(F)c(Cl)c1)c1cccnc1Cl | 61 | 123* | 69* | . | 113* | 158*
Cc1ccc(N(CC(=O)NC(C)(C)C)C(=O)CCC(=O)Nc2ccccn2)c(C)c1 | . | . | . | -2 | . | .
CCOc1ccccc1Nc1nc(N)nc(CSc2nccc(C)n2)n1 | -15 | 81* | -37 | 1 | 70* | 60*
O=C(CN1C2=NCCN2c2ccccc21)c1ccc(Br)cc1 | -28 | 112* | -39 | -1 | 71* | 21*
CCOC(=O)c1cnc(SCC)[nH]c1=O | -3 | 3 | -13 | 0 | . | .
COc1cc2c(cc1OC)/C(=C/c1ccc(Br)cc1)C(=O)OC2 | 40 | 85* | 40 | 5 | 60* | 15*
O=C(Nc1cccc(Cl)c1)c1ccc(NCC2CCCO2)c([N+](=O)[O-])c1 (stereo unspecified) | 4 | 91* | 6 | 3 | 6 | 30*
Cc1nc(N)nc(Nc2ccc(Cl)cc2)c1Br | 0 | 92* | 6 | 2 | 99* | .
C/C(=C1/C(=O)N(c2ccc([N+](=O)[O-])cc2)N=C1c1ccccc1)N(C)C | . | 87* | . | . | 37 | 29*
Clc1ccc(OCCCCSc2ncccn2)cc1 | 5 | -2 | 21 | 1 | . | .
O=C(Nc1nc2cc3c(cc2s1)OCO3)C1CCCCC1 | 20 | 27 | 48 | 4 | . | .
COc1ccccc1-c1sc2cc3c(cc2c1C#Cc1ccccn1)OCO3 | . | 104* | . | 1 | 116* | 176*
